Data reported in ChEMBL document CHEMBL2218924, “A broad activity screen in support of a chemogenomic map for kinase signalling research and drug discovery” (Biochem J, 2013).

target: T1, Tyrosine-protein kinase ITK/TSK (Homo sapiens) (UniProt Q08881); conditions: at 1 µM
T1 sequence (whole entry): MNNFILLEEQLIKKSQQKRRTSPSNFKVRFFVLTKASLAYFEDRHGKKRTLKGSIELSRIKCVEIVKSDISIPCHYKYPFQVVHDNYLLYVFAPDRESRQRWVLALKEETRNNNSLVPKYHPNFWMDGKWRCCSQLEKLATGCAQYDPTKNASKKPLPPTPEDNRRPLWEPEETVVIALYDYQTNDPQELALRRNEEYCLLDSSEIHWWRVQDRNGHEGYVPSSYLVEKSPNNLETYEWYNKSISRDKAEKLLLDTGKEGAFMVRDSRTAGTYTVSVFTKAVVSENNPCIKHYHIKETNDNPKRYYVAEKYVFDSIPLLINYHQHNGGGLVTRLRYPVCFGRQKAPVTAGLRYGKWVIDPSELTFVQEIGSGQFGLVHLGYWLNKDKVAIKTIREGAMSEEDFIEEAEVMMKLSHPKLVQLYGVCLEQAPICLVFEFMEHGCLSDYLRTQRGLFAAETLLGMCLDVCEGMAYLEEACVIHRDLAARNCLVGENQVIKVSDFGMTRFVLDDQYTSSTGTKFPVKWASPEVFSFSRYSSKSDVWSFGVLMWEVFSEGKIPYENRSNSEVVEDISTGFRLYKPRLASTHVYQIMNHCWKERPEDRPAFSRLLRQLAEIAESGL

Structure (SMILES) | residual activity [%]
Cn1cc(/C=C2\C(=O)Nc3ccc(S(N)(=O)=O)cc32)c2ccccc21 | 8
COc1cc2ncnc(Nc3ccc(Oc4ccccc4)cc3)c2cc1OC | 86
O=c1cc(-c2cccc3c2Sc2ccccc2S3)oc(N2CCOCC2)c1 | 105
Oc1ccc(-c2nc(-c3ccc(F)cc3)c(-c3ccncc3)[nH]2)cc1 | 108
O=C1c2ccccc2-[n+]2ccc3c([nH]c4ccccc43)c21 | 96
Nc1nc(Nc2ccc(S(N)(=O)=O)cc2)nn1C(=S)Nc1c(F)cccc1F | 44
N#C/C(=C(\N)Sc1ccc(N)cc1)c1ccccc1C(F)(F)F | 100
c1ccc(-c2n[nH]cc2-c2ccnc3ccccc23)nc1 | 97
CC(=O)c1ccc(N2CCOCC2)cc1O | 97
CO[C@@H]1[C@H](N(C)C(=O)c2ccccc2)C[C@H]2O[C@]1(C)n1c3ccccc3c3c4c(c5c6ccccc6n2c5c31)C(=O)NC4 | 56
O=C(Nc1cccc(Nc2nccc(Nc3cccc(C(F)(F)F)c3)n2)c1)C1CC1 | 96
N#Cc1cnc2cnc(NCc3cccnc3)cc2c1Nc1ccc(F)c(Cl)c1 | 72
CC(=O)O/N=C1\C(=C2\C(=O)Nc3cc(Br)ccc32)Nc2ccccc21 | 82
Cn1cnc2cc3c(Nc4cccc(Br)c4)ncnc3cc21 | 104
CCC(=O)Nc1ccc2ncnc(Nc3cccc(Br)c3)c2c1 | 106
O=c1c2ccccc2[nH]c(=S)n1CCN1CCC(=C(c2ccc(F)cc2)c2ccc(F)cc2)CC1 | 109
CC[n+]1c(/C=C/N(C)c2ccccc2)n(-c2ccccc2)c2ccc(-c3nc4ccccc4s3)cc21 | 101
O=Nc1c(-c2c(O)[nH]c3ccccc23)[nH]c2ccccc12 | 19
CC#CC(=O)Nc1cc2c(Nc3ccc(F)c(Cl)c3)ncnc2cn1 | 100
O=[N+]([O-])c1ccc(-c2nc(-c3ccc(F)cc3)c(-c3ccncc3)[nH]2)cc1 | 108
Cc1cc2ncc(-c3ccccc3)nc2cc1C | 93
O=C(O)c1ccc2c3c1cccc3c(=O)n1c3ccccc3nc21 | 107
Cc1cccc(-c2[nH]c(C(C)(C)C)nc2-c2ccc3c(c2)OCO3)n1 | 96
CCN(CC)C(=O)c1ccc(Nc2nc(OCC3CCCCC3)c3nc[nH]c3n2)cc1 | 32
N#CCCc1ccc2c(c1)-c1[nH]c3ccc([N+](=O)[O-])cc3c1CC(=O)N2 | 81
Cc1cc(Nc2nc(-c3ccccc3)nc3ccccc23)n[nH]1 | 5
c1ccc(-c2n[nH]c3c2oc2ccccc23)cc1 | 98
Oc1ccc(Nc2nc(-c3ccc(Cl)cc3)cs2)cc1 | 104
c1ccc2c(-c3ccncc3)c[nH]c2c1 | 101

target: T1, Tyrosine-protein kinase ITK/TSK (Homo sapiens); conditions: at 10 µM

Structure (SMILES) | residual activity [%]
Cn1cc(/C=C2\C(=O)Nc3ccc(S(N)(=O)=O)cc32)c2ccccc21 | 1
O=c1cc(-c2cccc3c2Sc2ccccc2S3)oc(N2CCOCC2)c1 | 99
Oc1ccc(-c2nc(-c3ccc(F)cc3)c(-c3ccncc3)[nH]2)cc1 | 98
O=C1c2ccccc2-[n+]2ccc3c([nH]c4ccccc43)c21 | 93
Nc1nc(Nc2ccc(S(N)(=O)=O)cc2)nn1C(=S)Nc1c(F)cccc1F | 3
N#C/C(=C(\N)Sc1ccc(N)cc1)c1ccccc1C(F)(F)F | 96
c1ccc(-c2n[nH]cc2-c2ccnc3ccccc23)nc1 | 104
CC(=O)c1ccc(N2CCOCC2)cc1O | 97
CO[C@@H]1[C@H](N(C)C(=O)c2ccccc2)C[C@H]2O[C@]1(C)n1c3ccccc3c3c4c(c5c6ccccc6n2c5c31)C(=O)NC4 | 31
O=C(Nc1cccc(Nc2nccc(Nc3cccc(C(F)(F)F)c3)n2)c1)C1CC1 | 56
N#Cc1cnc2cnc(NCc3cccnc3)cc2c1Nc1ccc(F)c(Cl)c1 | 48
CC(=O)O/N=C1\C(=C2\C(=O)Nc3cc(Br)ccc32)Nc2ccccc21 | 39
Cn1cnc2cc3c(Nc4cccc(Br)c4)ncnc3cc21 | 87
CCC(=O)Nc1ccc2ncnc(Nc3cccc(Br)c3)c2c1 | 102
O=c1c2ccccc2[nH]c(=S)n1CCN1CCC(=C(c2ccc(F)cc2)c2ccc(F)cc2)CC1 | 96
CC[n+]1c(/C=C/N(C)c2ccccc2)n(-c2ccccc2)c2ccc(-c3nc4ccccc4s3)cc21 | 92
O=Nc1c(-c2c(O)[nH]c3ccccc23)[nH]c2ccccc12 | 1
CC#CC(=O)Nc1cc2c(Nc3ccc(F)c(Cl)c3)ncnc2cn1 | 92
O=[N+]([O-])c1ccc(-c2nc(-c3ccc(F)cc3)c(-c3ccncc3)[nH]2)cc1 | 98
COc1cc2ncnc(Nc3ccc(NC(=O)c4ccccc4)cc3)c2cc1OC | 99
O=C(O)c1ccc2c3c1cccc3c(=O)n1c3ccccc3nc21 | 94
Cc1cccc(-c2[nH]c(C(C)(C)C)nc2-c2ccc3c(c2)OCO3)n1 | 103
CCN(CC)C(=O)c1ccc(Nc2nc(OCC3CCCCC3)c3nc[nH]c3n2)cc1 | 2
N#CCCc1ccc2c(c1)-c1[nH]c3ccc([N+](=O)[O-])cc3c1CC(=O)N2 | 52
Cc1cc(Nc2nc(-c3ccccc3)nc3ccccc23)n[nH]1 | 0
c1ccc(-c2n[nH]c3c2oc2ccccc23)cc1 | 66
Oc1ccc(Nc2nc(-c3ccc(Cl)cc3)cs2)cc1 | 95
c1ccc2c(-c3ccncc3)c[nH]c2c1 | 95
